# Most compounds without a hit are left out; they make up all but 2.4% or so of the library.
# YjeE inh: displaces an ADP probe from E. coli YjeE (TsaE). P0AF67. purified YjeE enzyme, qHTS inhibition assay. Potency, µM. 71,000 compounds, 0.05% hits
#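 Purified YjeE (10 uM) with BODIPY Texas Red-labeled ADP probe (2 uM); compounds pin-transferred, 15 min at room temperature. Binding inhibition read as decreased fluorescence polarization; ADP titration as control.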
# Pol III holo inh: DNA polymerase III holoenzyme inhibition. 71,000 compounds, 0.25% hits. Potency, µM (highest dose often 57.1 µM), without a hit: top-dose activity change, negative = inhibition. reconstituted DNA polymerase III holoenzyme replication, biochemical; note: potency is the fitted concentration of half-maximal effect; % is set by controls: 0 for no effect and ±100 for the full control effect
#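 Reconstituted *E. coli* holoenzyme (0.35 nM Pol III, 1 nM beta, 154 nM SSB, 2 nM primase) was preincubated with compound for 15 min at RT. Synthesis on 1.4 nM ssM13Gori ran 35 min, then was stopped with PicoGreen/EDTA and read as dsDNA fluorescence.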
# BRCT inh green: inhibitors of human BRCA1 BRCT-phosphoprotein interaction (green fluorophore). BRCA1 BRCT-phosphopeptide binding, green fluorescence polarization. Potency, µM (titrated, usually from 76.9 µM), for the others: at the highest dose activity change, negative = inhibition, usual class: inhibitors. 75,000 compounds, 0.05% hits;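 note: potency is the fitted concentration of half-maximal effect; plate controls were peptide without protein for full effect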
#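 Compounds were incubated for 12 min at room temperature with a complex of 100 nM fluorescein-tagged pBACH1 decapeptide and 250 nM His-tagged BRCT protein. Buffer was phosphate pH 7.3 with EDTA, DTT and Tween 20. Disruption of binding lowers the polarization signal.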
# Tau filament bind: tau filament binding. recombinant tau filaments, thioflavin S fluorescence, 15 h; filaments grown with octadecylsulfate alongside compound. Potency, µM (titrated, usually from 57.1 µM), for the others: at the top dose activity change, negative = inhibition. 71,000 compounds, 2% hits;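 note: potency is the fitted concentration of half-maximal effect; % is set by controls: 0 for no effect and ±100 for the full control effect; actives lower thioflavin S fluorescence by blocking filaments or displacing dye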
#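 His-tagged recombinant human tau (exons 2, 3 and 10 included), 1 uM, was induced to fibrillize by 30 uM sodium octadecylsulfate with compound present. After 15 h at 37 C, thioflavine S fluorescence (ex 450, em 510 nm) was read.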
# Hsp90 Hop PPI: changes Hsp90-Hop TPR2A binding signal, up or down | AlphaScreen TPR2A-His6 binding biotin-Hsp90 C-terminal peptide | Potency, µM (titrated, usually from 57 µM), without a hit: at the highest dose activity change, negative = inhibition | 71,000 compounds, 0.44% hits | AID 595; active = well fitted curve in either direction with a large enough effect; inconclusive = small, poorly fitted or top-dose-only effect, or another doubt; note: potency is the fitted concentration of half-maximal effect; % is set by controls: 0 for no effect and ±100 for the full control effect
# BRCT inh red: disrupts BRCA1 BRCT binding to phosphoprotein, red fluorophore readout; 75,000 compounds, 0.03% hits; AID 892; BRCT-phosphopeptide binding, red fluorescence polarization; Potency, µM (highest dose often 76.9 µM), without a hit: top-dose activity change, negative = inhibition, usual class: inhibitors; note: % is set by controls: 0 for no effect and ±100 for the full control effect
#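 Fluorescence polarization: 100 nM His-tagged BRCA1 BRCT with 100 nM TAMRA-labelled phospho-BACH1 decapeptide, phosphate buffer pH 7.3 with 150 mM NaCl, DTT, 0.01% Tween 20; 12 min RT. Binding inhibition seen as FP decrease.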
# Starred values were filed as active, the others as inactive; i = inactive; ? = inconclusive; · = no result shown; ! = not active in a repeat; [ ] = remark or other dose. Unless noted, calls come from the whole dose curve; as a rule, active = well fitted curve in the direction sought with a large enough effect; inconclusive = small, poorly fitted or top-dose-only effect, or another doubt; inactive = no such curve, though single readings can be large; an effect the other way counts as inactive or inconclusive.
SMILES,YjeE inh,Pol III holo inh,BRCT inh green,Tau filament bind,Hsp90 Hop PPI,BRCT inh red
CN(C)CC(C)(C)CN1c2ccccc2Sc2ccccc21,i,-5%[11.4 µM],-1%[15.4 µM],-29%[11.4 µM],-9%[11 µM],-2%[15.4 µM]
O=C(Nc1ccc(N2CCN(C(=O)c3ccc(Cl)cc3)CC2)cc1)c1ccc(Br)o1,i,5%,-1%,25µM*,-23%,1%
Fc1ccc(-c2cc(C(F)(F)F)nc(N3CCCCC3)n2)cc1,i,1%,-3%,-5%,?,-1%
COc1cc(O)c2c(=O)cc(-c3ccccc3)oc2c1,i,-3%,-3%,32µM*,-2%,-1%
Oc1c(CN2CCCCC2)cc(Br)c2cccnc12,i,-3%,-2%,-28%,3.2µM*,-1%
Cc1cccc(C)c1N1C(=O)c2ccccc2C1=O,i,-7%,0%,4%,0%,-2%
Cc1ccc(-c2csc3nnc(SCC(=O)N4CCN(Cc5ccccc5)CC4)n23)cc1,i,-3%,1%,20µM*,-22%,0%
C=CCOC(=O)c1sc(N2C(=O)c3oc4ccccc4c(=O)c3C2c2ccco2)nc1C (stereo unspecified),i,-7%,1%,10µM*,-3%,-1%
O=c1cnc2cnc(N3CCNCC3)nc2n1CCc1ccccc1,i,-3%,1%,-15%,-3%,1%
Cc1ccc2nc(-c3ccc(NC(=O)c4ccc(N)cc4)c(S(=O)(=O)O)c3)sc2c1,i,-10%[11.4 µM],-1%[15.4 µM],-1%[11.4 µM],2%[11 µM],0%[15.4 µM]
COc1ccc(-c2nc3cnc(N4CCOCC4)nc3n(C3CC3)c2=O)cc1,i,8%,-3%,104%,-1%,-3%
CC(=O)N(C(C)=O)c1ccc2nc(C)[nH]c(=O)c2c1,i,6%,-1%,-17%,-3%,1%
COc1ccc(-c2csc3c2[N+]2=CCC=C2C3=O)cc1,i,-7%[11.4 µM],-1%[15.4 µM],3.2µM*,-11%[11 µM],0%[15.4 µM]
CCC(C)O (stereo unspecified),i,0%,1%,-1%,-1%,1%
O=C(Cc1ccc(Cl)cc1)Nc1ccc(-c2nnc(-c3ccco3)o2)cc1,i,20µM*,2%,112%,-3%,0%
CN1CCN(c2ncc3ncc(=O)n(-c4ccccc4)c3n2)CC1,i,-3%,-1%,-2%,-7%,1%
COc1ccc(N2CCN(C(=O)c3ccc(NS(=O)(=O)c4ccc(F)cc4)cc3)CC2)cc1,i,1%,-4%,16µM*,-22%,-2%
O=C1c2ccccc2C(=O)c2c1ccc(O)c2O,·,·,-7%,·,·,-3%
COc1ccc(O[C@H]2C=C[C@@H](c3ccccc3)O[C@H]2COC(=O)CC/C(C)=N\OC[C@@H](O)[C@H]2O[C@H]3OC(C)(C)O[C@H]3[C@@H]2O)cc1,·,·,-1%[15.4 µM],·,·,1%[15.4 µM]
CC(C)C1CCC(C(=O)NC(Cc2ccccc2)C(=O)O)CC1 (stereo unspecified),·,·,0%[3.08 µM],·,·,-1%
O=C(O)c1cc(-c2ccco2)nc2ccc(Br)cc12,i,25µM*,-2%,-12%,-1%,-3%
CCOC(=O)c1cc(-c2ccc(N)cc2)sc1N,i,1%,-1%,25µM*,-26%,-1%
CN1/C(=C/C=N/n2cnnc2)C(C)(C)c2ccccc21,i,-6%,-1%,-5%,2%,1%
CC(=O)N[C@@H](C(=O)O)C(C)(C)SN=O,i,-1%,5%,?,-1%,1%
CC(=O)c1ccc2c(c1)N(CCCN(C)C)c1ccccc1S2,i,-3%[25.6 µM],-1%[34.4 µM],3.2µM*,1%[26 µM],-1%[34.4 µM]
SMILES,YjeE inh,Pol III holo inh,BRCT inh green,Tau filament bind,Hsp90 Hop PPI,BRCT inh red
COc1ccccc1CNc1ccc(N2CCCCC2)cc1,i,0%,0%,10µM*,?,0%
Clc1ccc2nc(NC3=NCN(CCN4CCOCC4)CN3)nc(-c3ccccc3)c2c1,i,-5%,-1%,7.9µM*,-1%,0%
O=C(CN1C(=O)c2ccccc2C1=O)N1CCN(c2ccccn2)CC1,i,-4%,0%,2%,-1%,-1%
COc1cc(/C=C/C(=O)c2cccs2)cc(OC)c1OC,·,·,-29%,·,·,-1%
O=C(c1ccco1)N1CCN(C(=O)c2cc(-c3ccncc3)nc3ccc(Br)cc23)CC1,i,-1%,1%,-19%,-6%,0%
CCOC(=O)C1=C(C)NC(=O)NC1c1ccc(OC(C)C(=O)O)c(OC)c1 (stereo unspecified),i,-8%,0%,6%,13µM*,-8%
COCCn1c(CN2CCN(c3ccc(OC)cc3)CC2)nc2c1c(=O)n(C)c(=O)n2C,i,0%,-3%,-1%,0%,0%
COc1ccc(-c2nnc(SCC(=O)Nc3cccc(Cl)c3)o2)cc1,i,-3%,-2%,134%,1%,0%
O=C(O)CCCNc1cc(N2CCC3(CC2)OCCO3)c2noc3c2c1C(=O)c1ccccc1-3,i,3.2µM*,-15%,16µM*,3.2µM*,?
N#CC(C#N)=c1ccc2c(c1)N1C3=C(CCCC3)CC3CCCCC31N=2 (stereo unspecified),i,4%,-1%,1.6µM*,?,-3%
COc1ccc(NC(=O)Nc2ccc(N(C)C)cc2)cc1,i,0%,3%,16µM*,-21%,0%
CCOC(=O)c1nnc2cc(-c3ccc(Br)cc3)nn2c1C,i,-5%,-3%,10µM*,-6%,-1%
Oc1cccc(Nc2ccccc2)c1,i,4%,-2%,-14%,-4%,-1%
COc1ccccc1Nc1nc(-c2cccs2)cs1,i,-3%,3%,13µM*,-19%,1%
Cc1ccc(-c2cc(C(F)F)nc(N3CCC(C)CC3)n2)cc1,i,-2%,-3%,-1%,25µM*,0%
COc1ccc(C(=O)N2CCC3(CCCN(Cc4ccc(C#N)cc4)C3)CC2)cc1,i,-2%,-4%,4%,3%,1%

# From PubChem
